Source: PubChem BioAssay (National Center for Advancing Translational Sciences (NCATS))
RECQ1 inh-1: blocks DNA unwinding by human RECQ1; RECQ1 DNA unwinding, red fluorescence kinetic read; Potency, µM (highest dose often 57.3 µM), without a hit: at the highest dose activity, negative = inhibition, hits mostly inhibitors; P46063; actives 0.54% (n = 240,000); AID 2549;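 further: potency means the concentration at half of the fitted maximal effect; plate controls were vehicle for no effect and no enzyme for full effect; nearly all actives have a fitted effect of over 30% in size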
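50 nM RECQ1T1 preincubated 15 min with compound in Tris pH 8.0 buffer with MgCl2, DTT, Tween-20 and 2.5 ug/ml poly(dI-dC); started with 200 nM TAMRA/BHQ-2 forked duplex and 2 mM ATP. Unwinding read as fluorescence (525/598 nm), two reads 2 h apart.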
PI5P4Ka inh: blocks human PI5P4K alpha kinase activity; actives 1.2% (n = 330,000); PI5P4Kalpha enzyme, ADP-Glo luminescence, 60 min; stronger effect = lower value; P48426; max response, %; active means max response of -50% or lower; inconclusive means between -30% and -50%; inactive means -30% or higher; further: value at the top dose of about 77 µM
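ADP-Glo luminescence end-point read after a 60 min room-temperature kinase reaction of PI5P4Kalpha plus substrate, initiated with ATP at 5 microM final. Buffer: 0.038 M HEPES pH 7.4, EGTA, 0.1% CHAPS, 5% DMSO.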
APE1 inh-1: APE1 (human) endonuclease inhibition. actives 0.35% (n = 350,000). recombinant APE1, TAMRA/BHQ-2 abasic DNA cleavage fluorescence. P27695. AID 2517. Potency, µM (top dose mostly 65.8 µM), for inactives: at the highest dose activity change, negative = inhibition, most hits filed as inhibitors;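 further: potency means the concentration at half of the fitted maximal effect; plate controls were vehicle for no effect and reference inhibitor for full effect; nearly all actives have a fitted effect of over 55% in size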
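Activity was derived from the fluorescence gain between first and third kinetic reads (60 s intervals, ex 525/em 598 nm) after 50 nM THF-abasic TAMRA/BHQ-2 duplex was added to 0.75 nM APE1 preincubated 15 min with compound.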
FEN1 inhibitor: inhibitors of human flap endonuclease 1; P39748; Recombinant FEN1 flap cleavage, fluorescence, 15 min; Potency, µM (highest dose often 114 µM), for the others: at the top dose activity change, negative = inhibition, hits mostly inhibitors; actives 0.35% (n = 390,000); further: potency means the concentration at half of the fitted maximal effect; nearly all actives have a fitted effect of over 65% in size
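Quantitative HTS format: each compound was titrated, incubated with 10 nM nuclease for 15 min at room temperature, then challenged with flap substrate at 50 nM final. Signal change over 15 min gave concentration–effect curves.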
WRN helicase inh: inhibitors of human WRN helicase; Potency, µM (titrated, usually from 114 µM), without a hit: at the top dose activity change, negative = inhibition, most hits filed as inhibitors; Q14191; actives 0.46% (n = 360,000); AID 651768; WRN helicase unwinding, fluorescent forked duplex, kinetic; further: potency means the concentration at half of the fitted maximal effect; nearly all actives have a fitted effect of over 55% in size
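Screening of the MLSMR collection measured strand separation of a quenched forked DNA duplex (100 nM) by 20 nM WRN with 2 mM ATP, all final. Compounds were preincubated with enzyme 15 min at room temperature.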
BLM helicase inh: inhibitors of human Bloom syndrome helicase BLM; P54132; recombinant BLM DNA unwinding, fluorescence dequenching; Potency, µM (highest dose often 56.1 µM), without a hit: top-dose activity change, negative = inhibition, usual class: inhibitors; actives 0.2% (n = 350,000);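 further: potency means the concentration at half of the fitted maximal effect; plate controls were vehicle for no effect and no enzyme for full effect; nearly all actives have a fitted effect of over 35% in size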
APE1 dye cs: DNA dye displacement counter-screen activity | shares compounds with APE1 inh-1 | DNA fluorescent dye displacement counterscreen, fluorescence | Potency, µM (top dose mostly 28.5 µM), inactives show at the highest dose activity change, negative = inhibition, actives largely listed as inhibitors | actives 7% (n = 480) | AID 2564;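 further: loss of thiazole orange fluorescence as the dye is displaced from duplex DNA; potency means the concentration at half of the fitted maximal effect; 0% = ThO with dsDNA and no compound and -100% = ThO without dsDNA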
Endo IV inh: Endo IV (E. coli) inhibition counter-screen | actives 4% (n = 560) | E. coli Endo IV, fluorogenic AP-site DNA cleavage | Potency, µM (series often up to 27.1 µM), without a hit: at the highest dose activity change, negative = inhibition, hits mostly inhibitors | shares compounds with APE1 inh-1;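 further: potency means the concentration at half of the fitted maximal effect; plate controls were uninhibited enzyme wells for no effect and no enzyme buffer wells for full effect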
APE1 inh-2: confirmation of inhibitors of human APE1 endonuclease | shares compounds with APE1 inh-1 | AID 2572 | purified APE1, fluorogenic abasic-site DNA cleavage | Potency, µM (titrated, usually from 57.1 µM), for the others: at the top dose activity change, negative = inhibition, actives largely listed as inhibitors | actives 44% (n = 750); further: potency means the concentration at half of the fitted maximal effect; nearly all actives have a fitted effect of over 30% in size
APE1 FP inh: APE1 (human) DNA binding inhibition, fluorescence polarization | shares compounds with APE1 inh-1 | APE1 binding to TAMRA-labelled double-stranded DNA, fluorescence polarization displacement | Potency, µM (doses to about 28.5 µM), for inactives: top-dose activity, negative = inhibition, hits mostly inhibitors | actives 7% (n = 480) | AID 2573; further: potency means the concentration at half of the fitted maximal effect
RECQ1 inh conf: confirmation of human RECQ1 helicase inhibitors; Potency, µM (highest dose often 229 µM), inactives show at the top dose activity change, negative = inhibition, hits mostly inhibitors; shares compounds with RECQ1 inh-1; RECQ1 helicase DNA unwinding, fluorescence; actives 28% (n = 610); further: potency means the concentration at half of the fitted maximal effect; nearly all actives have a fitted effect of over 45% in size
RECQ1 ADP FP: ADP displacement flagged in RECQ1 inhibitor counter-screen | shares compounds with RECQ1 inh-1 | ADP fluorescence polarization displacement counterscreen | Potency, µM (titrated, usually from 228 µM), inactives show top-dose activity change, negative = inhibition, usual class: inhibitors | actives 27% (n = 530) | AID 2711; further: potency means the concentration at half of the fitted maximal effect; nearly all actives have a fitted effect of over 45% in size
RECQ1 inh-2: confirmation of human RECQ1 helicase inhibitors; shares compounds with RECQ1 inh-1; AID 504841; Potency, µM (doses to about 119 µM), for the others: top-dose activity, negative = inhibition, usual class: inhibitors; actives 15% (n = 1,100); recombinant RECQ1 DNA unwinding, red fluorescence; further: potency means the concentration at half of the fitted maximal effect; nearly all actives have a fitted effect of over 50% in size
Numbers without * were called inactive; i = inactive; ? = inconclusive; . = no result given; [ ] = dose if it differs, or a comment. Sampled rows, rich in hits. Any-hit rate of the full collection: about 1.5%. Unless noted, the call rests on the fitted dose curve; in most records, active means well fitted curve in the direction sought with a large enough effect; inconclusive means small, poorly fitted or top-dose-only effect, or another doubt; inactive means no such curve, though single readings can be large; an effect the other way counts as inactive or inconclusive. Unless noted, on the % scale 0 is the no-effect control and ±100 the full control effect.

SMILES	RECQ1 inh-1	PI5P4Ka inh	APE1 inh-1	FEN1 inhibitor	WRN helicase inh	BLM helicase inh	APE1 dye cs	Endo IV inh	APE1 inh-2	APE1 FP inh	RECQ1 inh conf	RECQ1 ADP FP	RECQ1 inh-2
COc1ccc(/C=N/Nc2ccc(C(=O)O)cc2)c(OC)c1OC	.	-4	59%	0%	5%	-5%	.	.	.	.	.	.	.
CC1=[N+](C)c2ccc3ccccc3c2C1(C)C	3.5µM*	-5	14µM*	?	25µM*	-9%	1%	?	?	58%	7.9µM*	2.8µM*	22µM*
O=C(CSc1nccc(=O)[nH]1)N1N=C2/C(=C/c3ccco3)CCCC2C1c1ccco1 (configuration not stated)	16µM*	-58*	13µM*	-2%	?	4%	-5%	2%	8.9µM*	-28%	?	?	?
CCn1c(SCC(=O)c2ccc(O)c(O)c2)nnc1-c1ccccc1OC	14µM*	-17	?	2%	20µM*	-5%	4%	90%	?	2%	.	.	2µM*
COc1cccc(CNS(=O)(=O)c2ccc3[nH]c4c(c3c2)CCCCC4)c1	.	.	.	-21%	.	-17%	.	.	.	.	.	.	.
NCCc1ccc(O)c(O)c1	14µM*	0	0.56µM*	.	6%	-10%	-3%[57.1 µM]	110%[57.1 µM]	?	?	?	89µM*	.
Cc1cc(C(=O)N/N=C/c2cc(Cl)cc([N+](=O)[O-])c2O)n[nH]1	-2%	-10	-3%	-1%	6%	-4%	.	.	.	.	.	.	.
CCc1ccccc1N1CSC2=C(C#N)C(c3cc(OC)c(OC)cc3OC)CC(=O)N2C1 (configuration not stated)	2%	?	-1%	4%	-7%	-19%	.	.	.	.	.	.	.
C=CCNC(=O)c1onc(CSc2cccc(OC)c2)c1C(=O)O	-6%	-26	1%	-1%	7%	1%	.	.	.	.	6%	?	.
O=C1/C(=C\c2cccs2)CCC/C1=C/c1cccs1	.	.	.	.	.	-11%	.	.	.	.	.	.	.
Nc1ccc(Nc2ccccc2)c(S(=O)(=O)O)c1	?	-25	14µM*	-1%	?	0%	?	15%	?	?	.	.	?
